Screening results from PubChem BioAssay.
esBAF inh = blocks esBAF chromatin remodeling in mouse ES cells; Bmi1-luciferase knock-in reporter, 24 h; 100% = twice the neutral-well signal; reporter increase, % at 12.5 µM; 2% of 350,000 active; in the data active = activation above about 40%;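 note: 0% = median of the plate's neutral control wells and 100% = double that signal; a rise in the Bmi1 reporter signal indicates esBAF inhibition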
rRNA inh HTS = inhibitors of bacterial rRNA selective over humanized ribosomes | E. coli WT GFP vs humanized-ribosome RFP mutants, fluorescence, 24 h; stronger effect = lower value; DMSO median 0, no signal -100 | 1.6% of 350,000 active | AID 720706 | GFP signal change (wild-type ribosome), % (concentration not given with the values);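 active = significant combined selectivity score with lowered wild-type GFP, culture density cut under 30%, mutant RFP and density less affected; inactive = any of these conditions unmet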
AF4-AF9 inh = blocks AF4 peptide binding to human AF9; AlphaScreen, biotin-AF4 peptide binding to FLAG-AF9; inhibition, % at 10 µM; 0.47% of 350,000 active;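 active = every replicate reaching a set inhibition limit, whatever the replicate mean, cut at about 25% in these data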;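 note: 0% = plate neutral control median and 100% = total signal loss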
Target sequence (P42568 whole entry, looked up): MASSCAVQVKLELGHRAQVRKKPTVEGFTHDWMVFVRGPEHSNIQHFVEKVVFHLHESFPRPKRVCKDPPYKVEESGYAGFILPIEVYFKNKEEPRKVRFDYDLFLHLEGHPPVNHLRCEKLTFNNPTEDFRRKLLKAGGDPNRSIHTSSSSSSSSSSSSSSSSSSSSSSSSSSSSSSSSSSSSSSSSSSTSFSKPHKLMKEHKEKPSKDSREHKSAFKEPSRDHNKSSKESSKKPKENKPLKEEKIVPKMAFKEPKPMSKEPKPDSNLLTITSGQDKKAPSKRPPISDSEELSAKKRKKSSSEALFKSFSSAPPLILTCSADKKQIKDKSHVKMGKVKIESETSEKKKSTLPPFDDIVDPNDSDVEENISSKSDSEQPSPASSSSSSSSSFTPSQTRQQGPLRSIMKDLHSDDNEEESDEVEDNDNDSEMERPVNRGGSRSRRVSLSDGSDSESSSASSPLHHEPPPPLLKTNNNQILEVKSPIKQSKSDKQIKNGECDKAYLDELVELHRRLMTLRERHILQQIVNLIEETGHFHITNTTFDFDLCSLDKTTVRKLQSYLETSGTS
Wnt bcat act = activates Wnt/beta-catenin signaling in a reporter cell assay; activator, plate reader; activation, % at 9.35 µM; 1.2% of 300,000 active; in the data active = activation above about 30%, passing the limit was not always enough;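 note: 0% = neutral control wells and 100% = positive control wells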
MITF act = activators of MITF-driven TRPM1 promoter activity in SK-MEL-5 cells; SK-MEL-5 TRPM1-promoter luciferase, 24 h; % of positive control, neutral wells = 0; activation, % at 12.5 µM; 0.75% of 300,000 active; AID 588334;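 active = mean activation of at least 80% with every replicate also reaching 80%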;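 note: 0% = neutral control wells and 100% = parthenolide positive control wells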
* = called active by the depositor; ? = inconclusive; / = no result given. The list is not random: actives were taken first. Their share in the collection is about 3.7%.

SMILES | esBAF inh | rRNA inh HTS | AF4-AF9 inh | Wnt bcat act | MITF act
NC(=O)c1cc(C(=O)c2cccc(Cl)c2Cl)c[nH]1 | -18 | -48* | 2 | -2 | 1
O=C(Nc1nccs1)[C@H]1[C@H](CO)[C@H]2Cn3c(cccc3=O)[C@H]2N1C(=O)C1CCCCC1 | -6 | 2 | -4 | / | /
CS(=O)(=O)c1cccc(C(=O)Nc2ccc3c(c2)OCCCO3)c1 | 58* | 3 | 0 | 14 | 81*
CC(=O)Nc1ccc2oc(-c3ccccc3)nc2c1 | / | -29 | -2 | 64* | 79
CN(CC(=O)Nc1ccc(F)cc1)C(=O)COC(=O)CSc1ccc(F)cc1 | / | -1 | -2 | 4 | -6
Cc1oc(C(C)(C)C)cc1C(=O)Nc1ccc2c(c1)OCCO2 | 44* | / | / | / | 40
CC1CCC(NC(=O)C2CCN(c3c4c(nc5ncnn35)CCC4)CC2)CC1 (stereo not drawn) | 41* | / | / | / | /
O=C(CCc1ccccc1)Nc1cc2c3c(c1)CCC(=O)N3CCC2 | / | -9 | 1 | 0 | -11
CN1CCN(C(=O)CN2C(=O)NC(C)(c3ccc4ccccc4c3)C2=O)CC1 (stereo not drawn) | 2 | 10 | 2 | -3 | 6
O=C(Cn1nc(C(F)F)cc1C(F)F)NNC(=S)Nc1ccc([N+](=O)[O-])cc1 | / | -18* | 6 | -6 | -14
CCOc1ccccc1Cn1c(=O)sc2ccccc21 | / | -50 | -4 | -9 | -4
O=C(Cn1cccn1)N1CCCC(N2CCN(c3cccc(C(F)(F)F)c3)CC2)C1 (stereo not drawn) | 1 | 0 | 2 | 1 | -11
COc1ccc(C(=O)c2ccc(OC)c(N)c2)cc1N | 22 | / | / | / | /
O=c1c2ccccc2nc2sc(Nc3ccc(F)cc3)nn12 | ? | 18 | -1 | 29 | 51
O=S(=O)(NC1CCc2ccccc21)c1ccc(S(=O)(=O)N2CCCC2)cc1 (stereo not drawn) | / | -29* | -8 | -1 | -10
Cc1noc(C)c1CSc1nnc(-c2cc(Cl)ccc2Cl)n1N | 11 | / | / | 4 | /
Cc1cc(C)cc(NC(=O)C2COc3ccccc3O2)c1 (stereo not drawn) | 9 | -17 | 4 | -3 | /
COc1ccccc1Nc1ncnc2c1cnn2-c1cccc(C)c1 | ? | / | / | 35* | /
Cc1cccc(N(CC(=O)Nc2ccccc2F)S(C)(=O)=O)c1 | -5 | / | / | -4 | /
COCC1CCN(C(=O)c2cc(COc3cc(C)c(Cl)c(C)c3)on2)C1 (stereo not drawn) | 64* | 0 | -2 | 20 | 73
O=C(Cc1ccccc1)Nc1ccc(NC(=O)c2ccccc2)nc1 | 56* | 5 | -4 | 17 | 75
Nc1c(C(=O)c2ccc(Cl)cc2)sc2nc3c(cc12)CCC3 | / | 7 | -6 | -3 | 152*
COc1cccc(C(=O)Nc2nc3ccccc3s2)c1 | 3 | -30* | 0 | 26 | 66
COc1ccccc1/C=C/C(=O)N1CCC(c2ccccc2)C1 (stereo not drawn) | / | -23* | 4 | / | 66
CCCOc1ccccc1/C=C(\C#N)C(=O)Nc1cccc(C)n1 | 3 | -24* | 6 | 5 | 35
N#Cc1ccccc1NC(=O)CSc1nccn1CCc1ccccc1 | 56* | / | / | / | 52
